High-throughput results deposited in PubChem by National Center for Advancing Translational Sciences (NCATS).
Shown are actives, neighbours in structure and some others; about 6.5% of the full set was active somewhere.
Lassa entry inh: qHTS for Inhibitors of binding or entry into cells for Lassa Virus | Lassa virus pseudotype entry inhibition, cell reporter | Potency, µM (highest dose often 37.9 µM), for the others: at the top dose activity change, negative = inhibition, actives largely listed as inhibitors | 1.2% of 300,000 active | AID 540256, 2011; calls by dose curve; tested in HEK293 cells; note: potency is the fitted concentration of half-maximal effect; nearly all actives have a fitted effect of over 50% in size
VACV mCherry inh: qHTS for Stage-Specific Inhibitors of Vaccinia Orthopoxvirus: mCherry Reporter Primary qHTS | AID 720579, 2013 | 0.63% of 310,000 active | Potency, µM (titrated, usually from 36.5 µM), for the others: at the highest dose activity change, negative = inhibition, usual class: inhibitors | Vaccinia virus mCherry reporter infection, fluorescence; calls by dose curve; tested in A549 cells; note: potency is the fitted concentration of half-maximal effect; nearly all actives have a fitted effect of over 35% in size
FMDV inh: High Throughput Screening for Foot and Mouth Disease Virus Antivirals; FMDV antiviral cell-based qHTS; Potency, µM (top dose mostly 57.9 µM), for the others: at the top dose activity change, negative = inhibition, usual class: inhibitors; 1.2% of 410,000 active; calls by dose curve; tested in HEK293T cells; note: read-out not given here; potency is the fitted concentration of half-maximal effect; nearly all actives have a fitted effect of over 45% in size
HCMV inh: qHTS Assay for inhibitors of the human cytomegalovirus (HCMV); HFF cells, HCMV-luciferase reporter, 72 h; hits give low values; activity change, negative = inhibition, % at 57.5 µM; 4.5% of 410,000 active; in the data active = activity change below about -60%; inconclusive = no clear call, values can overlap the other calls; inactive = above about -39%
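Inhibition of viral replication was scored as loss of reporter luminescence in HFFs infected with HCMV-luciferase (MOI 1 PFU/cell) for 72 h; compounds tested at 2 doses, normalized to buffer and Salinomycin controls.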
Marburg entry inh: qHTS for inhibitors of binding or entry into cells for Marburg Virus. Marburg virus pseudotyped entry inhibition, cell reporter. Potency, µM (titrated, usually from 37.8 µM), for inactives: top-dose activity change, negative = inhibition, actives largely listed as inhibitors. 1.8% of 300,000 active. AID 540276, 2011; calls by dose curve; tested in HEK293 cells; note: potency is the fitted concentration of half-maximal effect
VACV Venus inh: qHTS for Stage-Specific Inhibitors of Vaccinia Orthopoxvirus: Venus Reporter Primary qHTS; AID 720580, 2013; Vaccinia virus Venus reporter expression, fluorescence; 0.46% of 330,000 active; Potency, µM (titrated, usually from 36.5 µM), for inactives: top-dose activity change, negative = inhibition, hits mostly inhibitors; calls by dose curve; tested in A549 cells; note: potency is the fitted concentration of half-maximal effect; nearly all actives have a fitted effect of over 30% in size
* marks the source's active call; other numbers are inactive results; i = inactive; ? = inconclusive; nt = no result given; [ ] = remark or other dose. % is set by controls: 0 for no effect and ±100 for the full control effect.

SMILES	Lassa entry inh	VACV mCherry inh	FMDV inh	HCMV inh	Marburg entry inh	VACV Venus inh
Nc1[nH]n2c(=O)cc(-c3ccccc3)nc2c1N=Nc1ccc(S(N)(=O)=O)cc1	-1.8%	-0.7%	-4.7%	-8.9	4.9%[46.1 µM]	-5.8%
CCOC(=O)Cc1csc(N/N=C/c2cccc([N+](=O)[O-])c2)n1	-25.4%	-21.6%	0.0%	13.5	-20.4%[46.1 µM]	-18.4%
Cc1ccc2nc(NC(=O)c3ccc(OCC4CCCO4)cc3)sc2c1 (stereo not drawn)	?	-16.9%	?	-83.9*	?	-11.4%
Cc1cc(C)cc(NC(=O)C2C3C=CC4(O3)C2C(=O)N(CCCN2CCCC2)C4C(=O)NC2CCCC(C)C2C)c1 (stereo not drawn)	12.0%	i	-16.0%	-2.0	-30.0%[46.1 µM]	-6.2%
CC(=O)NC(Cc1ccc(O)cc1)C(=O)O (stereo not drawn)	nt	nt	nt	12.1	nt	nt
COc1ccc(C(C(=O)NC2CCCCC2)N(C(=O)CCl)c2ccc(C)cc2)cc1 (stereo not drawn)	?	-1.5%	?	-98.9*	?	-25.8%
CCOC(=O)Cn1c(=O)n(C2CCCCC2)c2nc(-c3cccc(F)c3)nc(C(N)=O)c21	25.5%[46.1 µM]	-3.5%	-12.9%	6.6	nt	2.1%
COc1ccc2c3n([n+]([O-])c2c1)C(C)CN=C3c1ccc(Cl)cc1 (stereo not drawn)	nt	nt	nt	49.8	nt	nt
CCC(C)Sc1cccc(-c2nc3cnccn3c2NC2CCCCC2)c1 (stereo not drawn)	nt	?	-6.4%	40.3	nt	?
CN(C)Cc1c(O)ccc2c1O/C(=C\C=C\c1ccccc1)C2=O	nt	2.5%	-18.2%	-65.0*	nt	13.9%
Cc1cc(C)n(C(C[N+](=O)[O-])c2ccc(Cl)cc2)n1 (stereo not drawn)	-2.2%	-19.9%	?	-104.8*	-19.5%	-5.9%
O=C(CN1CCCCC1)N1CCN(S(=O)(=O)c2ccccc2)C1	1.0%	0.3%	1.3%	-102.9*	-12.0%[46.1 µM]	2.1%
CC(C)CCNC(=S)Nc1ccc([N+](=O)[O-])cc1	?	?	11.8%	-98.3*	?	?
O=C1c2[nH]nc(-c3ccccc3O)c2C(c2cccc(Br)c2)N1Cc1ccncc1 (stereo not drawn)	?	?	9.7%	-82.5*	?	?
Cc1cc(C(=O)NN=C2CC(=O)CC(C)(C)C2)c(C)o1	2.3%	i	0.7%	-20.3	?	-2.9%
COc1ccc(C(=O)NCC2Cc3cccc(-c4ccc(S(C)(=O)=O)cc4)c3O2)c(OC)n1 (stereo not drawn)	nt	-8.2%	-15.0%	nt	nt	-0.6%
CC(C)(C)c1ccc(-n2ncc3c2CCCC3NC(=O)CCC2=NNC(=O)CC2)cc1 (stereo not drawn)	nt	i	?	-75.5*	nt	-28.0%
Cc1c(CN2CCC(CO)(Cc3cccc(C(F)(F)F)c3)CC2)c2ccccc2n1C	?	?	-26.4%	-99.4*	?	?
Nc1nccnc1C(=O)OCC(=O)NCCc1ccc(S(N)(=O)=O)cc1	1.1%	-10.3%	-5.7%	-12.5	?	-12.4%
CCOC(=O)CCc1cnccc1-c1cccc(OC)c1O	nt	nt	-16.9%	-10.6	nt	nt
O=C(NC1CC1)C1=C[C@H](C2CCCCC2)C[C@H](OCCCCO)O1	nt	i	3.7%	-63.9*	nt	-15.4%
CC1=NN(Cc2ccccc2)C(=O)C1C(c1ccc(Cl)cc1)C(C#N)C#N (stereo not drawn)	?	-27.7%	28.2µM*	-23.3	-13.0%	-23.9%
Cc1c(C(=O)NCc2cccc(F)c2)oc2c1-c1[nH]ncc1CC2	-19.4%[46.1 µM]	1.4%	2.3%	6.9	5.2%[46.1 µM]	-6.3%
Cc1ccc(NC(=O)C(C)Sc2nnc(C)n2CC2CCCO2)cc1 (stereo not drawn)	1.5%[46.1 µM]	-2.5%	-7.6%	-71.1*	9.7%[46.1 µM]	16.5%
CC(=O)Nc1ccc(NC2=C/C(=N/S(=O)(=O)c3cccs3)c3ccccc3C2=O)cc1	?	?	?	-100.9*	5.01µM*	11.2µM*
SMILES	Lassa entry inh	VACV mCherry inh	FMDV inh	HCMV inh	Marburg entry inh	VACV Venus inh
CC[C@@H](C)[C@H](C(CC(=O)N1CCCC1[C@@H](OC)[C@H](C)C(=O)N[C@H](Cc1ccccc1)c1nccs1)OC)N(C)C(=O)[C@H](NC(=O)[C@@H](C(C)C)N(C)C)C(C)C (stereo partly drawn)	?	-19.4%	-12.4%	-90.7*	-2.2%	?
CCN1CCc2c(sc(NC(=O)c3cc4ccccc4cc3OC)c2C(N)=O)C1	-1.8%[46.1 µM]	14.1µM*	-7.9%	-113.4*	11.2µM*	?
COc1cc(OC)c(CN2CCOc3ccc(CN4CCC(O)CC4)cc3C2)c(OC)c1	nt	-17.3%	-11.5%	nt	nt	-3.6%
COc1cccc2c1C(=O)c1c(O)c3c(c(O)c1C2=O)C[C@@](O)(C(=O)CO)C[C@@H]3O[C@H]1C[C@H](N)[C@@H](O)[C@H](C)O1	nt	138.7%	-5.0%	nt	nt	i
Cc1ccc(NC(=O)CSc2ncnc3ccccc23)cc1S(=O)(=O)N1CCCCCC1	-0.3%	?	8.91µM*	25.8	?	?
C[C@H](CO)N1C[C@H](C)[C@H](CN(C)C(=O)Nc2cccc(Oc3ccccn3)c2)OCc2cnnn2CCCC1=O	nt	7.4%	0.0%	-1.0	nt	-4.5%
Cc1cc(C)nc(NC(=O)c2c(Cl)cccc2Cl)n1	9.0%	-4.4%	-6.8%	13.4	10.7%[46.1 µM]	-14.2%
COc1c(CC=C(C)C)cc(C2CC(=O)c3c(O)cc(O)cc3O2)cc1CC=C(C)C (stereo not drawn)	nt	-18.0%	?	-69.0*	nt	-22.0%
CCn1c(-c2ccccc2F)nc2cc(NC(C)=O)cc(C(=O)N(C)Cc3ccc4nccnc4c3)c21	nt	-12.5%	-10.7%	nt	nt	-11.6%
COc1ccc(-c2cn[nH]c2-c2ccc(OCC(=O)NN)cc2O)cc1OC	?	-19.9%	10.0%	55.4	25.2%	-7.3%
COc1ccc(NS(=O)(=O)c2cccc(C(=O)NNC(=O)c3ccc(O)c(Cl)c3)c2)cc1	nt	nt	1.8%	0.0	nt	nt
COc1ccc(C2=NCC(CSc3nnc(-c4ccc5c(c4)OCO5)o3)S2)cc1 (stereo not drawn)	9.3%	nt	?	0.3	?	nt
CC(C)NCC(O)(c1ccc(Cl)cc1)c1ccc(Cl)cc1	-11.9%[46.1 µM]	-18.9%	-10.5%	?	?	-12.1%
c1ccc(Nc2nc(N3CCOCC3)nc(N3CCOCC3)n2)cc1	-14.3%	nt	?	65.6	?	?
Cc1cc(C)cc(CC(=O)N2CCC2(C)C(=O)NS(=O)(=O)c2ccc(C#N)cc2)c1 (stereo not drawn)	nt	12.1%	-15.2%	-6.3	nt	-7.0%
Cc1ccccc1-n1c(SCC(=O)c2cc(C)n(C)c2C)nnc1-c1ccncc1	?	nt	35.5µM*	-12.3	?	nt
C[C@@H]1CC[C@H]2C(=O)N(Cc3cccc([N+](=O)[O-])c3)C[C@H](O)CN2[C@@H]1c1cccc(Br)c1	6.9%[14.3 µM]	nt	nt	nt	-10.0%[14.2 µM]	nt
Cc1ccc(NC(=O)c2cc(-c3ccccc3)nn2-c2ccccc2)cc1	?	-6.5%	-6.6%	-29.6	?	-18.4%
CCN(CC)CCCN(C(=O)c1ccco1)c1nc(-c2ccc(Cl)cc2)cs1	?	-22.4%	-1.8%	35.0	?	-21.2%
CS(=O)(=O)Nc1cccc2cccnc12	-20.0%	nt	-0.7%	29.4	-12.7%	-10.7%
COC(=O)c1ccc(NC(=O)CC2Nc3cc(C)c(C)cc3NC2=O)cc1 (stereo not drawn)	?	-17.0%[7.34 µM]	?	-98.6*	12.3%[46.1 µM]	-17.0%[7.34 µM]
